Measured values taken from ChEMBL document CHEMBL1157539, “Thousands of chemical starting points for antimalarial lead identification” (Nature, 2010).

Tests used:
Type in all cases: functional
Plasmodium falciparum [1] = assay: GSK_TCMDC: Inhibition of Plasmodium falciparum 3D7 in whole red blood cells, using parasite LDH activity as an index of growth. Test compounds present at 2uM
Plasmodium falciparum [2] = assay: GSK_TCMDC: Inhibition of Plasmodium falciparum Dd2 in whole red blood cells, using parasite LDH activity as an index of growth. Test compounds present at 2uM
HepG2 = assay: GSK_TCMDC: Percent inhibition of human HepG2 cell line. Test compounds present at 10uM.

Compound | Inhibition (Plasmodium falciparum [1]) [%] | Inhibition (Plasmodium falciparum [2]) [%] | Inhibition (HepG2) [%]
O=C(/C=C/c1cccc(C(F)(F)F)c1)NCCCCCN1CCN(C(=O)Nc2ccc(Cl)c(Cl)c2)CC1.O=C(O)C(F)(F)F | 89 | 0 | 29
O=C(Cc1c[nH]cn1)Nc1cccc(-c2cccc(-c3nc4cc(C(F)(F)F)ccc4[nH]3)c2)c1 | 100 | 100 | 35
COc1cc(CNC[C@@H](O)[C@H](Cc2ccccc2)NC(=O)c2cc(OC(C)C)cc(N3CCCCS3(=O)=O)c2)cc(OC)c1.Cl | 100 | 94 | 7
CC(CN1CCN(C)CC1)C(=O)Nc1ccc(-c2csc(-c3nc4ccccc4[nH]3)c2)cc1 (stereo unspecified) | 93 | 26 | 15
Cl.OCC(CO)(CO)NCc1ccc2c3c(cccc13)-c1ccccc1-2 | 87 | 76 | 73
CCCN(CCC)S(=O)(=O)c1ccc(C(=O)N2CCC(C(=O)OCC)CC2)cc1 | 98 | 41 | 26
O=C(Nc1ccccc1)N(Cc1cccc(-c2ccc(CNCCc3ccccc3)cc2)c1)C1CCN(Cc2ccccc2)CC1.O=C(O)C(F)(F)F | 100 | 95 | 100
Fc1ccc(NC(S)=NN=Cc2ccccn2)cc1 | 95 | 67 | 56
CSc1ccccc1NC(=S)NC1CCN(CCCCCNC(=O)/C=C/c2ccc(Cl)c(Cl)c2)CC1 | 98 | 27 | 19
CCN(CC)CCNc1ccnc2ccc3ccccc3c12 | 100 | 67 | 5
COc1cc(OC)nc(-c2cccc(NC(=O)c3ccc4c(=O)n(CCN5CCCCC5)cnc4c3)c2)n1 | 100 | 86 | 11
CC(C)CNCc1cccc(-c2ccc(CN(CCCN3CCN(C)CC3)C(=O)/C=C/c3ccccc3)cc2)c1.O=C(O)C(F)(F)F | 92 | 90 | 48
Cc1cc(=O)c(C2CCC(c3ccc(Cl)cc3)CC2)c(C)[nH]1 (stereo unspecified) | 88 | 70 | 0
CC1CCN(C(=O)C(Cc2c[nH]c3ccccc23)NS(=O)(=O)c2ccc(Cl)cc2)CC1 (stereo unspecified) | 100 | 99 | 0
COc1ccc(C=NNc2nc(O)cc(-c3ccccc3)n2)cc1OC | 92 | 93 | 22
Cc1cc(N(C)C)nc(Nc2ccc(NC(=O)c3ccccc3Cl)cc2)n1 | 88 | 31 | 3
Cc1ccc(OCCCCONC(=O)c2ccccc2)cc1 | 96 | 1 | 6
COc1cc2c(cc1N1CC(C)NC(C)C1)N(C(=O)c1ccc(-c3ccc(-c4ncc[nH]4)cc3C)cc1)CC2 (stereo unspecified) | 98 | 58 | 7
CC(=O)Nc1nc(C(=O)Nc2cccc(-c3ccc(-c4nc5cc(F)ccc5[nH]4)cc3)c2)cs1 | 100 | 32 | 54

Compound | Inhibition (Plasmodium falciparum [1]) [%] | Inhibition (Plasmodium falciparum [2]) [%] | Inhibition (HepG2) [%]
CCNc1cc(C(=O)N[C@@H](Cc2ccccc2)[C@H](O)CNCc2cc(OC)cc(OC)c2)cc(N2CCCS2(=O)=O)c1.Cl | 99 | 86 | 0
Br.c1cc(C2=NC3CCCCC3N2)ccc1OCCCOc1ccc(C2=NC3CCCCC3N2)cc1 (stereo unspecified) | 99 | 64 | 0
CN(C)CCNC(=O)[C@H](CC1CCCCC1)NC(=O)c1ccc(O)c(-c2ccc(Cl)c(Cl)c2)c1 | 98 | 97 | 0
O=C(NC1CCN(c2ccnc3cc(Cl)ccc23)C1)c1cccc(F)c1.O=C(O)C(F)(F)F (stereo unspecified) | 95 | 98 | 30
CC(=O)c1ccc(O)c(CC(O)CO)c1 (stereo unspecified) | 100 | 0 | 3
Cc1cc(N[C@@H](CC(C)C)C(=O)NCc2cccs2)nc(NCCc2cccs2)n1.O=C(O)C(F)(F)F | 92 | 13 | 0
O=C(NNC(=O)c1ccc(CCN2CCC(c3nc(COCC(F)(F)F)c(-c4ccc(F)cc4)o3)CC2)cc1)Nc1ccc(Oc2ccccc2)cc1 | 100 | 89 | 38
COc1ccc2nccc([C@@H](O)CN3CCC(NC(=O)/C=C/c4cc(F)cc(Br)c4)CC3)c2c1 | 95 | 50 | 24
Cc1cc(NC(=O)c2ccco2)ccc1OC1CCN(Cc2ccc(F)cc2)CC1.O=C(O)C(F)(F)F | 96 | 93 | 4
CN(C)CCNCc1cccc(-c2cccc(-c3nc4ccccc4[nH]3)c2)c1.O=C(O)C(F)(F)F | 100 | 63 | 7
Nc1cc2c(C3CCN(CC4CCN(C(=O)/C=C/c5ccc(Cl)c(Cl)c5)CC4)CC3)c[nH]c2cn1 | 100 | 94 | 0
N#CN1CC[C@@H](NS(=O)(=O)Cc2ccc(Cl)c(Cl)c2)C1 | 94 | 94 | 13
CC(C)Oc1cc(-c2ccc(S(C)(=O)=O)cc2)nc(N(Cc2cccc(F)c2F)Cc2cccc(F)c2F)n1 | 100 | 99 | 10
O=C(c1cc(-c2ccccc2)n[nH]1)N1CCN(S(=O)(=O)c2ccc(Cl)s2)CC1 | 88 | 81 | 9
O=C(/C=C/c1ccc(Cl)c(Cl)c1)N1CCC(CN2CCC(c3c[nH]c4ccncc34)CC2)CC1 | 100 | 72 | 44
O=C(O)C(F)(F)F.Oc1ccc(-c2nc3c(N4CCN(Cc5ccccc5)CC4)cccc3n2C2CCNCC2)cc1 | 85 | 7 | 0
CC(Oc1ccc(Cl)cc1)C(=O)N(C)C1CCN(CCCCCNC(=O)/C=C/c2ccc(Cl)c(Cl)c2)CC1 (stereo unspecified) | 85 | 10 | 61
Fc1ccc2cc(C=Cc3ccncc3)[nH]c2c1 | 100 | 89 | 0
CCN(CC)CCN(Cc1ccc(-c2ccc(C(F)(F)F)cc2)cc1)C(=O)Cn1c(CCc2cccc(F)c2F)nc(=O)c2ccc(C(F)(F)F)cc21.O=C(O)C(O)C(O)C(=O)O | 99 | 55 | 19

Compound | Inhibition (Plasmodium falciparum [1]) [%] | Inhibition (Plasmodium falciparum [2]) [%] | Inhibition (HepG2) [%]
O=C(CCCCCNC(=O)c1ccc(O)c(-c2ccc(Cl)c(Cl)c2)c1)NCCc1ccc(Cl)c(Cl)c1 | 97 | 20 | 57
CCCCCOc1c(CCC)cc(Cc2cnc(N)nc2N)cc1CCC | 94 | 0 | 58
Cl.NC(=O)c1sc(-n2cnc3ccc(OCC4CCNCC4)cc32)cc1OCc1ccccc1C(F)(F)F | 100 | 62 | 18
OC1(C(F)(F)F)CC(c2ccccc2)=NN1c1nncc(-c2ccccc2)n1 (stereo unspecified) | 99 | 3 | 0
COc1cccc(CNC(=O)c2ccnc(-c3cccc(CN(C)C4CCN(C)CC4)c3)c2)c1.O=C(O)C(F)(F)F | 100 | 46 | 19
COc1cc(CC2c3cc(O)c(Cl)cc3CCN2C)c(OC)cc1C.Cl (stereo unspecified) | 99 | 88 | 10
Cc1ccc2nc(-c3ccc(C(=O)NCc4ccc(Cl)c(Cl)c4)cc3)[nH]c2c1C | 96 | 26 | 19
CCN(CC)CCN(Cc1ccc(-c2ccc(C(F)(F)F)cc2)cc1)C(=O)Cn1c(CCc2cccc(F)c2F)cc(=O)c2c1CCCC2.O=C(O)C(O)C(O)C(=O)O | 100 | 95 | 93
CCCCCN1CCCN(Cc2cccc(NC(=O)c3ccc(-c4ccccc4)cc3)c2)CC1.O=C(O)C(F)(F)F | 95 | 15 | 23
CC(C)CNCc1cccc(-c2ccc(CNc3ccc(C(=O)c4ccccc4)cc3)cc2)c1.O=C(O)C(F)(F)F | 97 | 0 | 10
O=C(O)C(F)(F)F.O=S(=O)(NCCN1CCCC1)c1ccc(-c2cccc(CNCc3ccsc3)c2)s1 | 90 | 43 | 42
COc1ccc(C2CC(c3cccs3)=NN2C(=O)c2ccco2)cc1OC (stereo unspecified) | 100 | 97 | 0
OC1(c2ccc(Br)cc2)CCN(C2CCN(Cc3ccccc3)CC2)CC1 | 100 | 18 | 8
CCNc1cc(-c2cccc(OC)c2)nc(Nc2ccc(F)cc2)n1 | 87 | 23 | 11
CC1CCC(C[C@@H](C(=O)N[C@H](C(=O)Nc2nccs2)[C@@H](C)O)[C@H](CCC(F)(F)F)N(O)C=O)CC1 (stereo partly specified) | 95 | 94 | 0
Br.CCOC(=O)c1cc(Cl)cc(Cl)c1OCCCON1C(=N)N=C(N)NC1(C)C | 93 | 97 | 70
O=C(Nc1cc(Cl)ccc1O)c1cnn2c(C(F)(F)F)cc(-c3cccs3)nc12 | 100 | 74 | 8
CC1(C)CC(NCCCCCCCOc2ccc(OCc3ccccc3)cc2)CC(C)(C)N1.Cl | 100 | 73 | 99
Cc1ccc(NC(=O)Nc2ccc(Cl)cc2)cc1-c1ccc(C(=O)Nc2ccncc2)cc1 | 99 | 63 | 54
